These results are taken from doi:10.1101/2024.03.05.583629.

Chain of pT7_6His-AlfaTag-HOXD13 (P35453 263-343): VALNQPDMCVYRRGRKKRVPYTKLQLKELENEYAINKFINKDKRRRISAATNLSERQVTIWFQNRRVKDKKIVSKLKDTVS

This test concerns the target pT7_6His-AlfaTag-HOXD13 (human, UniProt P35453 263-343). The test is described as follows: PADIT-seq. The settings on record: dsDNA, one strand shown.
In turn, “CTCGAGGATATCAAGATCTGGCCTCGGCCGCCCAATAGGAACCTCTAGCTAGCCGACTCACTATAGGGATAATCGCCCTGAGCAAAGACC” registered a binding signal of -0.536 ± 0.118 log2FC.

Regarding “CTCGAGGATATCAAGATCTGGCCTCGGCTTTTTATGTGGAACCTCTAGCTAGCCGACTCACTATAGGGATAATCGCCCTGAGCAAAGACC”, the binding signal came to 2.89 ± 0.0872 log2FC.

For the sequence “CTCGAGGATATCAAGATCTGGCCTCGGCATTTTAATGGGAACCTCTAGCTAGCCGACTCACTATAGGGATAATCGCCCTGAGCAAAGACC”, the binding signal was determined as 2.51 ± 0.077 log2FC.

“CTCGAGGATATCAAGATCTGGCCTCGGCTCGATAAAAGGAACCTCTAGCTAGCCGACTCACTATAGGGATAATCGCCCTGAGCAAAGACC” gave a binding signal of 1.03 ± 0.106 log2FC.

With “CTCGAGGATATCAAGATCTGGCCTCGGCAAACCACGCGGAACCTCTAGCTAGCCGACTCACTATAGGGATAATCGCCCTGAGCAAAGACC”, the binding signal was -0.989 ± 0.132 log2FC.

Sequence “CTCGAGGATATCAAGATCTGGCCTCGGCATTTTAACTGGAACCTCTAGCTAGCCGACTCACTATAGGGATAATCGCCCTGAGCAAAGACC” had a binding signal of 1.48 ± 0.0833 log2FC.

“CTCGAGGATATCAAGATCTGGCCTCGGCCCGCCACGCGGAACCTCTAGCTAGCCGACTCACTATAGGGATAATCGCCCTGAGCAAAGACC” registered a binding signal of -1.05 ± 0.125 log2FC.

In turn, “CTCGAGGATATCAAGATCTGGCCTCGGCGTTTTAGGGGGAACCTCTAGCTAGCCGACTCACTATAGGGATAATCGCCCTGAGCAAAGACC” returned a binding signal of 1.59 ± 0.0927 log2FC.

Turning to “CTCGAGGATATCAAGATCTGGCCTCGGCTTTTTAACTGGAACCTCTAGCTAGCCGACTCACTATAGGGATAATCGCCCTGAGCAAAGACC”, the binding signal is 1.56 ± 0.107 log2FC.

Sequence “CTCGAGGATATCAAGATCTGGCCTCGGCATTTTATAAGGAACCTCTAGCTAGCCGACTCACTATAGGGATAATCGCCCTGAGCAAAGACC” displayed a binding signal of 3.26 ± 0.0841 log2FC.

“CTCGAGGATATCAAGATCTGGCCTCGGCGTTTTAGACGGAACCTCTAGCTAGCCGACTCACTATAGGGATAATCGCCCTGAGCAAAGACC” came in with a binding signal of -0.509 ± 0.117 log2FC.

The sequence “CTCGAGGATATCAAGATCTGGCCTCGGCGCGCATGCGGGAACCTCTAGCTAGCCGACTCACTATAGGGATAATCGCCCTGAGCAAAGACC” yielded a binding signal of -0.957 ± 0.123 log2FC.

In turn, “CTCGAGGATATCAAGATCTGGCCTCGGCATTTTATCCGGAACCTCTAGCTAGCCGACTCACTATAGGGATAATCGCCCTGAGCAAAGACC” gave a binding signal of 1.17 ± 0.0736 log2FC.

“CTCGAGGATATCAAGATCTGGCCTCGGCCTTTTACGTGGAACCTCTAGCTAGCCGACTCACTATAGGGATAATCGCCCTGAGCAAAGACC” returned a binding signal of 2.16 ± 0.0717 log2FC.

As to “CTCGAGGATATCAAGATCTGGCCTCGGCGAACTAAAAGGAACCTCTAGCTAGCCGACTCACTATAGGGATAATCGCCCTGAGCAAAGACC”, the binding signal was -0.56 ± 0.0894 log2FC.

As for “CTCGAGGATATCAAGATCTGGCCTCGGCGATATAAAAGGAACCTCTAGCTAGCCGACTCACTATAGGGATAATCGCCCTGAGCAAAGACC”, the binding signal came out at 1.99 ± 0.0693 log2FC.

With “CTCGAGGATATCAAGATCTGGCCTCGGCTTCATAAAAGGAACCTCTAGCTAGCCGACTCACTATAGGGATAATCGCCCTGAGCAAAGACC”, the binding signal was 2.49 ± 0.0838 log2FC.

Take “CTCGAGGATATCAAGATCTGGCCTCGGCTACGTAAAAGGAACCTCTAGCTAGCCGACTCACTATAGGGATAATCGCCCTGAGCAAAGACC”: the binding signal was 0.743 ± 0.0961 log2FC.

Sequence “CTCGAGGATATCAAGATCTGGCCTCGGCATGTTAAAAGGAACCTCTAGCTAGCCGACTCACTATAGGGATAATCGCCCTGAGCAAAGACC” came in with a binding signal of 1.48 ± 0.0814 log2FC.

“CTCGAGGATATCAAGATCTGGCCTCGGCCGCATCCGCGGAACCTCTAGCTAGCCGACTCACTATAGGGATAATCGCCCTGAGCAAAGACC” yielded a binding signal of -0.957 ± 0.122 log2FC.

Take “CTCGAGGATATCAAGATCTGGCCTCGGCAATCTAAAAGGAACCTCTAGCTAGCCGACTCACTATAGGGATAATCGCCCTGAGCAAAGACC”: the binding signal is -0.296 ± 0.111 log2FC.

As for “CTCGAGGATATCAAGATCTGGCCTCGGCGCGTACGCGGGAACCTCTAGCTAGCCGACTCACTATAGGGATAATCGCCCTGAGCAAAGACC”, the binding signal was -1.05 ± 0.139 log2FC.

In the case of “CTCGAGGATATCAAGATCTGGCCTCGGCCTTTTAAGCGGAACCTCTAGCTAGCCGACTCACTATAGGGATAATCGCCCTGAGCAAAGACC”, the binding signal worked out at 0.916 ± 0.0855 log2FC.

Take “CTCGAGGATATCAAGATCTGGCCTCGGCGGATTAAAAGGAACCTCTAGCTAGCCGACTCACTATAGGGATAATCGCCCTGAGCAAAGACC”: the binding signal was 1.17 ± 0.076 log2FC.

In the case of “CTCGAGGATATCAAGATCTGGCCTCGGCTTTTTACTTGGAACCTCTAGCTAGCCGACTCACTATAGGGATAATCGCCCTGAGCAAAGACC”, the binding signal turned out to be 1.32 ± 0.0895 log2FC.

In turn, “CTCGAGGATATCAAGATCTGGCCTCGGCTCCTTAAAAGGAACCTCTAGCTAGCCGACTCACTATAGGGATAATCGCCCTGAGCAAAGACC” displayed a binding signal of 1.08 ± 0.104 log2FC.

Sequence “CTCGAGGATATCAAGATCTGGCCTCGGCTTTTTACTAGGAACCTCTAGCTAGCCGACTCACTATAGGGATAATCGCCCTGAGCAAAGACC” yielded a binding signal of 3.21 ± 0.0865 log2FC.

“CTCGAGGATATCAAGATCTGGCCTCGGCCATGTAAAAGGAACCTCTAGCTAGCCGACTCACTATAGGGATAATCGCCCTGAGCAAAGACC” displayed a binding signal of 1.41 ± 0.0975 log2FC.

Consider “CTCGAGGATATCAAGATCTGGCCTCGGCTTTTTAAACGGAACCTCTAGCTAGCCGACTCACTATAGGGATAATCGCCCTGAGCAAAGACC”, for which the binding signal was 1.28 ± 0.101 log2FC.

As to “CTCGAGGATATCAAGATCTGGCCTCGGCCTTTTATCTGGAACCTCTAGCTAGCCGACTCACTATAGGGATAATCGCCCTGAGCAAAGACC”, the binding signal turned out to be 0.811 ± 0.0782 log2FC.

“CTCGAGGATATCAAGATCTGGCCTCGGCACCTTAAAAGGAACCTCTAGCTAGCCGACTCACTATAGGGATAATCGCCCTGAGCAAAGACC” gave a binding signal of 0.52 ± 0.102 log2FC.

As for “CTCGAGGATATCAAGATCTGGCCTCGGCAGACTAAAAGGAACCTCTAGCTAGCCGACTCACTATAGGGATAATCGCCCTGAGCAAAGACC”, the binding signal was -0.679 ± 0.104 log2FC.

“CTCGAGGATATCAAGATCTGGCCTCGGCTGCGTAAAAGGAACCTCTAGCTAGCCGACTCACTATAGGGATAATCGCCCTGAGCAAAGACC” came in with a binding signal of 1.22 ± 0.0881 log2FC.

Sequence “CTCGAGGATATCAAGATCTGGCCTCGGCCTTTTATGTGGAACCTCTAGCTAGCCGACTCACTATAGGGATAATCGCCCTGAGCAAAGACC” had a binding signal of 2.69 ± 0.0743 log2FC.

Sequence “CTCGAGGATATCAAGATCTGGCCTCGGCTCAATAAAAGGAACCTCTAGCTAGCCGACTCACTATAGGGATAATCGCCCTGAGCAAAGACC” registered a binding signal of 2.74 ± 0.0786 log2FC.

The sequence “CTCGAGGATATCAAGATCTGGCCTCGGCTTTTTAACAGGAACCTCTAGCTAGCCGACTCACTATAGGGATAATCGCCCTGAGCAAAGACC” registered a binding signal of 2.05 ± 0.0793 log2FC.

As for “CTCGAGGATATCAAGATCTGGCCTCGGCGTTTTACAGGGAACCTCTAGCTAGCCGACTCACTATAGGGATAATCGCCCTGAGCAAAGACC”, the binding signal is 2.89 ± 0.0835 log2FC.

On to “CTCGAGGATATCAAGATCTGGCCTCGGCATTTTACCAGGAACCTCTAGCTAGCCGACTCACTATAGGGATAATCGCCCTGAGCAAAGACC”, for which the binding signal was 0.505 ± 0.0919 log2FC.

In the case of “CTCGAGGATATCAAGATCTGGCCTCGGCTTCGTAAAAGGAACCTCTAGCTAGCCGACTCACTATAGGGATAATCGCCCTGAGCAAAGACC”, the binding signal was 1.86 ± 0.0804 log2FC.
